Records with an inconclusive call do not appear. Active and inactive are the calls of the source. How the source made its calls, unless noted: active means hit-call score of the fitted dose curve at least 0.9, where 1 is the maximum; inconclusive means response in the unintended direction; inactive means score below 0.9.

The target in test [1] is T1, Thyroid hormone receptor alpha (Rattus norvegicus) + Thyroid hormone receptor beta (Rattus norvegicus) (UniProt P18113+P63059). As to the kind of experiment: TOX21_TR_LUC_GH3_Antagonist_Followup: Tox21 GH3 Thyroid Hormone Receptor Antagonism Luciferase Follow-Up Assay (AID 2283942). The procedure, abridged:
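Confirmatory qHTS, antagonist mode: T3 (1.0 nM final) + test cpd, 15 conc, 92 uM–5nM final, GH3 rat pituitary line, 24 h, 37C. Luc reporter, RLU vs DMSO.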

In test [2] the target is THRA (gene 7067) (UniProt P10827). As to the kind of experiment: TOX21_TRA_COA_Antagonist_Followup_ratio: Tox21 Thyroid Hormone Receptor alpha Antagonism through Coactivator Recruitment Follow-Up Assay, Ratio (AID 2283953). The procedure, abridged: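 520:495 nm emission ratio (excitation 340 nm) reports fluorescein-SRC-2 peptide recruitment to GST-TRα LBD by TR-FRET with Tb anti-GST antibody. Values were normalized to DMSO (0%) and T3 control wells (100%); loss of signal indicated antagonism.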

In test [3] the target is THRB (gene 7068) (UniProt P10828). As to the kind of experiment: TOX21_TRB_BLA_Antagonist_Followup_ratio: Tox21 Thyroid Hormone Receptor beta Antagonism Beta-lactamase (BLA) Follow-Up Assay, Ratio (AID 2283958). The procedure, abridged:
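HEK293T TRb-bla (GAL4 DBD + hTRβ LBD), 2% cs-FBS phenol red-free DMEM, 5 h attach; cpds 11-pt triplicate, 18 h 37C; CCF4-AM 2 h RT; 460/530 ratio vs DMSO; CellTiter-Glo viability same wells.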

Test [4] is described as follows: TOX21_TRB_BLA_Antagonist_Followup_viability: Viability Assessment in the Tox21 Thyroid Hormone Receptor beta Antagonism Beta-lactamase (BLA) Follow-Up Assay (AID 2283961). In outline: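 Viability read as CellTiter-Glo ATP luminescence (loss of signal = cytotoxicity) in the same plates as the TRβ-bla readout. TRβ-LBD/GAL4 UAS-bla HEK293T cells were exposed to compounds, 11 concentrations in triplicate, for 18 h at 37C/5% CO2.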

Test [5] addresses THRB (gene 7068) (UniProt P10828). As to the kind of experiment: TOX21_TRB_COA_Antagonist_Followup_ratio: Tox21 Thyroid Hormone Receptor beta Antagonism through Coactivator Recruitment Follow-Up Assay, Ratio (AID 2283967). The procedure, abridged: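 Test compound was incubated with 5.0 nM GST-TRβ LBD in 0.10% BSA. Then 200 nM fluorescein-SRC-2 peptide and 2 nM terbium anti-GST antibody were added. TR-FRET (520:495 nm) was measured and normalized to DMSO and T3 controls.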

Test [6] has as its target T1, Thyroid hormone receptor alpha (Rattus norvegicus) + Thyroid hormone receptor beta (Rattus norvegicus). As to the kind of experiment: TOX21_TR_LUC_GH3_Agonist_Followup: Tox21 GH3 Thyroid Hormone Receptor Agonism Luciferase Follow-Up Assay (AID 2283939). In outline:
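Rat GH3 cells (1,500/well) in serum-free assay medium, treated with 15-point series, 92 uM to 5 nM final, for 24 h at 37C. Luciferase via ONE-Glo luminescence; gain of signal fitted against DMSO, T3 positive control.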

The target of test [7] is THRA (gene 7067) (UniProt P10827). Description: TOX21_TRA_COA_Agonist_Followup_ratio: Tox21 Thyroid Hormone Receptor alpha Agonism through Coactivator Recruitment Follow-Up Assay, Ratio (AID 2283948; active means hit-call score of the fitted dose curve at least 0.9, where 1 is the maximum; inactive means score below 0.9). The procedure, abridged: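 GST-TRa LBD 2.5 nM + 0.10% BSA + cpd; add fluorescein-SRC-2 200 nM, Tb-anti-GST 2 nM. TR-FRET ex 340, em 520/495 ratio. Norm: DMSO 0%, T3 100%; gain-of-signal fit.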

Test [8] addresses THRB (gene 7068) (UniProt P10828). As to the kind of experiment: TOX21_TRB_COA_Agonist_Followup_ratio: Tox21 Thyroid Hormone Receptor beta Agonism through Coactivator Recruitment Follow-Up Assay, Ratio (AID 2283963; active means hit-call score of the fitted dose curve at least 0.9, where 1 is the maximum; inactive means score below 0.9). In outline:
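Signal is the 520/495 nm emission ratio (excitation 340 nm), scaled between DMSO-only wells as 0% and T3 wells as 100%. It reflects fluorescein-labeled SRC-2 peptide recruitment to GST-TRβ ligand-binding domain detected via terbium anti-GST antibody.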

Test [9] addresses Retinoic acid receptor RXR-alpha (Homo sapiens) (UniProt P19793). As to the kind of experiment: TOX21_TR_RXR_BLA_Agonist_Followup_ratio: Tox21 Thyroid Hormone Receptor beta Retinoid X Receptor alpha (RXRa) Agonism Beta-lactamase (BLA) Follow-Up Assay, Ratio (AID 2283968). In outline: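 HEK293T RXRa-bla, qHTS; cpd 11-pt conc. in triplicate, 16 h 37C/5% CO2; CCF4-AM 2 h RT; ratio 460:530 nm; agonist direction vs DMSO; 9-cis retinoic acid as positive control.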

In test [10] the target is PGR (gene 5241) (UniProt P06401). As to the kind of experiment: TOX21_PR_BLA_Followup_Agonist_ratio: Tox21 HEK293 Progesterone Receptor (PR) Agonism Beta-lactamase Follow-Up Assay, Ratio (AID 2283933). The procedure, abridged:
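HEK293T PR-UAS-bla, 2% CS-FBS; 6 hr preincubation, cpd/DMSO pinned, 16 hr 37C/5% CO2; LiveBLAzer B/G 2 hr RT; FRET ch2/ch1 ratio, agonist direction vs DMSO. Viability by CellTiter-Glo in same wells.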

The target is the same in test [11]. Description: TOX21_PR_BLA_Followup_Antagonist_ratio: Tox21 HEK293 Progesterone Receptor (PR) Antagonism Beta-lactamase Follow-Up Assay, Ratio (AID 2283934). In outline: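 HEK293T PR-UAS-bla, 2% CS-FBS; 6 hr plating, then cpd + R5020 (1 nM final), 16 hr 37C/5% CO2. B/G FRET substrate 2 h RT. Ratio ch2/ch1 vs DMSO; CellTiter-Glo viability multiplexed, autofluorescence checked.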

The nature of test [12]: TOX21_PR_BLA_Followup_Antagonist_viability: Viability Assessment in the Tox21 HEK293 Progesterone Receptor (PR) Antagonism Beta-lactamase Follow-Up Assay (AID 2283936).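 Further: hits lower the luminescence signal meaning cytotoxicity.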 In outline: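 PR-UAS-bla HEK293T cells (3,000/well, 2% charcoal-stripped FBS) given compound plus R5020 agonist, 16 h at 37C. CellTiter-Glo added after bla read, 30 min at room temperature; luminescence loss indicates cytotoxicity.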

Test [13] deals with PGR (gene 5241) (UniProt P06401). Description: TOX21_PR_LUC_Followup_Agonist: Tox21 HEK293 Progesterone Receptor (PR) Agonism Luciferase Follow-Up Assay (AID 2283937; active means hit-call score of the fitted dose curve at least 0.9, where 1 is the maximum; inactive means score below 0.9). The procedure, abridged: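 Cells: HEK293-PR-A-luc, 3,000/well, 10% charcoal-stripped FBS assay medium. Compound added after 5 h; 16 h, 37C, 0% CO2. ONE-Glo luciferase, luminescence. Positive fit vs DMSO.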
Test [14] has the same target. As to the kind of experiment: TOX21_PR_LUC_Followup_Antagonist: Tox21 HEK293 Progesterone Receptor (PR) Antagonism Luciferase Follow-Up Assay (AID 2283938).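 Further: curve fitted upward as signal gain over DMSO baseline despite antagonist label.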 The procedure, abridged: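 Luminescence from ONE-Glo reagent, measured after 30 min at room temperature, served as readout. Cells (HEK293 carrying PR-A-luc) had been treated 16 h at 37C with DMSO-dissolved compounds. Activity was fitted against DMSO controls.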

The nature of test [15]: TOX21_PR_LUC_Followup_Antagonist_viability: Viability Assessment in the Tox21 HEK293 Progesterone Receptor (PR) Antagonism Luciferase Follow-Up Assay (AID 2283940). In outline:
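Multiplexed viability counter-screen: after 5 days in charcoal-stripped-FBS medium, HEK293-PR-A-luc cells are plated, pinned with DMSO-dissolved compounds for 16 h at 37C, and ATP content is quantified luminescently via CellTiter-Glo.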

Test [16] can be described thus: TOX21_PR_LUC_Followup_Agonist_viability: Viability Assessment in the Tox21 HEK293 Progesterone Receptor (PR) Agonism Luciferase Follow-Up Assay (AID 2283941).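 Further: loss of signal means cytotoxicity so actives lower viability.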 In outline: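 Cells were kept 5 days in charcoal-stripped serum medium before plating HEK293-PR-A-luc at 3,000 cells/well. After 5 h they received DMSO-dissolved compound and incubated 16 h at 37C. Viability was taken from CellTiter-Glo ATP luminescence.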

Test [17] in a line: TOX21_PR_BLA_Followup_Agonist_viability: Viability Assessment in the Tox21 HEK293 Progesterone Receptor (PR) Agonism Beta-lactamase Follow-Up Assay (AID 2283935).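 Further: cells exposed to compound for 16 hr at 37 °C; signal loss means lower viability so actives are cytotoxic.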 The procedure, abridged: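 HEK293T PR-UAS-bla, 3,000 cells/well, 2% CS-FBS; 6 hr pre-incubation; cpd in DMSO, 16 hr 37C; LiveBLAzer 2 hr RT, then CellTiter-Glo 30 min RT, luminescence. Decrease = lost viability.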

Test [18] in a line: CEETOX_H295R_ESTRADIOL_noMTC: CeeTox H295R High-throughput Steroidogenesis Assay for Estradiol, maximum tolerated concentration (MTC) filtered results only (AID 2283919; active means hit-call score of the fitted dose curve at least 0.9, where 1 is the maximum; inactive means score below 0.9). The note with it: actives raise or lower the signal. In outline:
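H295R human adrenal cells pre-stimulated 48 h with 10 uM forskolin, then exposed 48 h to chemical (0.1% DMSO final). Estradiol in medium measured by HPLC-MS/MS after MTBE extraction and dansyl derivatization; bidirectional fit versus DMSO, concentrations not MTT-filtered.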

Test [19] can be described thus: CEETOX_H295R_PROG_noMTC: CeeTox H295R High-throughput Steroidogenesis Assay for Progesterone (PROG), maximum tolerated concentration (MTC) filtered results only (AID 2283920; active means hit-call score of the fitted dose curve at least 0.9, where 1 is the maximum; inactive means score below 0.9). The conditions noted are these: actives raise or lower the signal. In outline: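 H295R cells; forskolin 10 uM x 48 h prestim; test cpd 48 h, 0.1% DMSO final; media progesterone via LC-MS/MS; bidirectional fit vs DMSO; no MTT-based MTC filter applied.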

Test [20] can be described thus: CEETOX_H295R_ESTRONE_noMTC: CeeTox H295R High-throughput Steroidogenesis Assay for Estrone, maximum tolerated concentration (MTC) filtered results only (AID 2283921; active means hit-call score of the fitted dose curve at least 0.9, where 1 is the maximum; inactive means score below 0.9). The conditions noted are these: actives raise or lower the signal. The procedure, abridged:
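H295R cells prestimulated 48 h with 10 uM forskolin, then exposed 48 h to chemical in 0.1% DMSO; medium estrone measured by HPLC-MS/MS after MTBE extraction and dansyl derivatization, fitted bidirectionally versus DMSO without MTT-based MTC filtering.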

THRB (gene 7068), sequence (P10828 whole entry, looked up, the tested form may be a part): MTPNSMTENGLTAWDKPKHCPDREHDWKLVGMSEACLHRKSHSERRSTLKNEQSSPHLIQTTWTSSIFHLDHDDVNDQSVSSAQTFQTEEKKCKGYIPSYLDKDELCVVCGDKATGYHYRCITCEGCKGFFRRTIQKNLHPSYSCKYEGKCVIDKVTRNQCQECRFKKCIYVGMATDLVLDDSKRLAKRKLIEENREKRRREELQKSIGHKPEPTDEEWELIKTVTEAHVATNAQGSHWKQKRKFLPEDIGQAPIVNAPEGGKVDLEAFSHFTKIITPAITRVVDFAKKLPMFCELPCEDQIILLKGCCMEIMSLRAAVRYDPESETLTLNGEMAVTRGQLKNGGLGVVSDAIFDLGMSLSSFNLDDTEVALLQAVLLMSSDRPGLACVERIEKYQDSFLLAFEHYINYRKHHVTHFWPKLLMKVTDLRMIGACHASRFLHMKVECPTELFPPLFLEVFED
THRA (gene 7067), sequence (P10827 whole entry, looked up, the tested form may be a part): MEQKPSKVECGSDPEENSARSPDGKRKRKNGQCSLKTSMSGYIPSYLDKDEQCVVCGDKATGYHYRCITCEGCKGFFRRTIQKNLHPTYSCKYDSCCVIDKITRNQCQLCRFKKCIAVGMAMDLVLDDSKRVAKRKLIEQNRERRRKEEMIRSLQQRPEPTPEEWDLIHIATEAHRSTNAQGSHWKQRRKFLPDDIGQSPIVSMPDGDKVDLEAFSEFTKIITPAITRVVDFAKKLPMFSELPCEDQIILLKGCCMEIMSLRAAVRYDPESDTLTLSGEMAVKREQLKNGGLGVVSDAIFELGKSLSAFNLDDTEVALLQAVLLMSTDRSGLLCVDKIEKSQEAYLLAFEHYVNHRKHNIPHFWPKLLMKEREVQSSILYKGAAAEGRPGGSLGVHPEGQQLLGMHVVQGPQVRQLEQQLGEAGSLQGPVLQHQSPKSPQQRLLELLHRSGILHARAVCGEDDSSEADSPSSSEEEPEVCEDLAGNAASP
Retinoic acid receptor RXR-alpha (Homo sapiens), sequence (P19793 whole entry, looked up): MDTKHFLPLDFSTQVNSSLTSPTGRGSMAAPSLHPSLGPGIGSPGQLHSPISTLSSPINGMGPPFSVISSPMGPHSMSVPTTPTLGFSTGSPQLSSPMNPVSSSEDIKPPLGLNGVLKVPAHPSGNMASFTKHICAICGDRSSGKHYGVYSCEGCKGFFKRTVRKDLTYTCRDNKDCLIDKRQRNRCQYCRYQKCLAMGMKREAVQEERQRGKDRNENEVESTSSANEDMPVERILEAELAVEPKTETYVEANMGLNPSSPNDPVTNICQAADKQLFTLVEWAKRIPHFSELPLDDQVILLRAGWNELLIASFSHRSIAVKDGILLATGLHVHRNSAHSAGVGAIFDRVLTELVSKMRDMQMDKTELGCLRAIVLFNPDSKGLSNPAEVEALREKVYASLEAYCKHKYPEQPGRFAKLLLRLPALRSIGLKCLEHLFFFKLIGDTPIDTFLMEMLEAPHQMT
PGR (gene 5241), sequence (P06401 whole entry, looked up): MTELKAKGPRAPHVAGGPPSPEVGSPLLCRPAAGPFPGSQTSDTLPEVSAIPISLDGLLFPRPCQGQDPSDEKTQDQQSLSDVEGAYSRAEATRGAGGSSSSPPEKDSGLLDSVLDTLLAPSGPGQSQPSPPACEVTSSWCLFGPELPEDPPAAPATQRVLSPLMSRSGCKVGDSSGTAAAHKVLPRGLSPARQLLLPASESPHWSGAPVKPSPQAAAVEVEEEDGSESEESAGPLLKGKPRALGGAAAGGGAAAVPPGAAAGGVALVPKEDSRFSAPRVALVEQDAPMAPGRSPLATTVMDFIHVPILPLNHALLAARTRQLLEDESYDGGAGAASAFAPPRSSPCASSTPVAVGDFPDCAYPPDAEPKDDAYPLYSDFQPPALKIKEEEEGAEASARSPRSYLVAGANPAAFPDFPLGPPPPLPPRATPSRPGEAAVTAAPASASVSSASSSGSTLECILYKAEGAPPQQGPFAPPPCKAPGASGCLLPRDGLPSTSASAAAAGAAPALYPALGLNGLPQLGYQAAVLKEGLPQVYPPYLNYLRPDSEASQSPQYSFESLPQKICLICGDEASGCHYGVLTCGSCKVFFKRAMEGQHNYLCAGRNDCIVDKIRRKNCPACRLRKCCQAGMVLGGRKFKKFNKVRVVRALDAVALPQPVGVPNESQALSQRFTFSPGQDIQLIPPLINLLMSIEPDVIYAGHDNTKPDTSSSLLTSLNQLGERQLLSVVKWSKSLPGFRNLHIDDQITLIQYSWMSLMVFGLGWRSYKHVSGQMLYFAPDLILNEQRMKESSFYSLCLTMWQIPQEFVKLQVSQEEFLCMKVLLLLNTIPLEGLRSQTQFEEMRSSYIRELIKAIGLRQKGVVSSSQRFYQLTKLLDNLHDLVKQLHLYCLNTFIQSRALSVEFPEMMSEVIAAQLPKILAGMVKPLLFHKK
T1 sequence (P63059 whole entry, looked up): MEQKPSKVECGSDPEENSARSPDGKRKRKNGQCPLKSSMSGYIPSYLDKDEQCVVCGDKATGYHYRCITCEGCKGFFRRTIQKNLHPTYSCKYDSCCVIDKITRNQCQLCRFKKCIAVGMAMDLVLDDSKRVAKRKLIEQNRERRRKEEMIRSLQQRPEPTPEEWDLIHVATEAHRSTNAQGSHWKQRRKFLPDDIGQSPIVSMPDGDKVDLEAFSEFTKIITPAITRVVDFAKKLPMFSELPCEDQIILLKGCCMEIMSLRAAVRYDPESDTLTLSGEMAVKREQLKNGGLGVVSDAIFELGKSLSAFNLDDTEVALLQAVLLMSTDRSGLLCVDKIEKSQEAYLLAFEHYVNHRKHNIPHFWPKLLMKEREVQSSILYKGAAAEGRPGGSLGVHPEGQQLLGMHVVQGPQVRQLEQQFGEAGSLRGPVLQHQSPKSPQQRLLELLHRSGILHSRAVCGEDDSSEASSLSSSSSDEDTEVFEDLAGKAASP
T1 sequence (P18113 whole entry, looked up): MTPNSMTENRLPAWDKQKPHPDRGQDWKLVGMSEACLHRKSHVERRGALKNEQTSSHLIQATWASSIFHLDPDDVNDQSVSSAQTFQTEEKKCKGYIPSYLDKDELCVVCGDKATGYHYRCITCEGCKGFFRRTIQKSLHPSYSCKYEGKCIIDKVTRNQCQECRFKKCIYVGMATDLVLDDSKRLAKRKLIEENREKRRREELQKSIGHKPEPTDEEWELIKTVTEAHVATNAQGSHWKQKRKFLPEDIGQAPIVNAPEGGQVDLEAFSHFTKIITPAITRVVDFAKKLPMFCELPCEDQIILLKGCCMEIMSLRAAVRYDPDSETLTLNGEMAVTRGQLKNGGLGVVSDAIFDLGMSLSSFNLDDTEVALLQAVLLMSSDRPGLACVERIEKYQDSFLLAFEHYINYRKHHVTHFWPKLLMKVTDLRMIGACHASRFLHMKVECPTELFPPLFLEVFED

Turning to `CC(=O)[C@H]1CC[C@H]2[C@@H]3CCC4=CC(=O)CC[C@]4(C)[C@H]3CC[C@]12C`, the result (in test [1]; in the test with THRA (gene 7067) [2]; in the test with THRB (gene 7068) [3]; in test [4]; in the test with THRB (gene 7068) [5]) was inactive.

For the molecule `CCNc1nc(N)nc(Cl)n1`, the outcome (in [6]; with THRA (gene 7067) [7]; with THRB (gene 7068) [8]; in [9]) was inactive.

On to `O=C(c1ccc(O)cc1O)c1ccc(O)cc1O`, for which the outcome (with PGR (gene 5241) [10]; in test [12]; with PGR (gene 5241) [13]; in [15]; in test [16]) was inactive. Besides, the results for the AC50 with PGR (gene 5241) [11] and with PGR (gene 5241) [14] were 58.1 µM (active) and 68.3 µM (active), respectively.

For `CC(C)(c1ccc(O)cc1)c1ccc(O)cc1`, the result (in the test with PGR (gene 5241) [10]; in [17]; in test [12]; with PGR (gene 5241) [13]; in test [15]) was inactive. The AC50 with PGR (gene 5241) [11] was 32.9 µM (active); in the test with PGR (gene 5241) [14] it was 33.3 µM (active).

For `COC(=O)c1ccccc1C(=O)O`, the molecule was called inactive in test [18], in test [19] and in test [20].

Regarding `CCCN(CCC)C(=O)SCC`, the result (in test [6]; with THRA (gene 7067) [7]; with THRB (gene 7068) [8]; in test [9]) was inactive.

For `C[C@]12C[C@H](O)[C@H]3[C@@H](CCC4=CC(=O)CC[C@@]43C)[C@@H]1CC[C@@H]2C(=O)CO`, the outcome (in [17]; in test [12]; in the test with PGR (gene 5241) [14]; in test [16]; in the test with THRA (gene 7067) [2]; with THRB (gene 7068) [3]) was inactive. The result in [4] was inactive.

In the case of `CC(C)CCCCCCc1ccc(O)cc1`, the result (with PGR (gene 5241) [11]; in [17]; in test [12]; in the test with PGR (gene 5241) [14]; in [15]; in test [16]) was inactive.

For the molecule `C[C@]12CC[C@@H]3c4ccc(O)cc4C[C@@H](CCCCCCCCCS(=O)CCCC(F)(F)C(F)(F)F)[C@H]3[C@@H]1CC[C@@H]2O` (some centres not stated), the result (in the test with PGR (gene 5241) [10]; with PGR (gene 5241) [13]; in test [15]; in test [16]; in test [1]; in test [4]) was inactive. Further, in the test with THRB (gene 7068) [5], the outcome was inactive. For the same molecule, the AC50 is 4.06 µM (active) with PGR (gene 5241) [11] and 5.78 µM (active) with PGR (gene 5241) [14].

Consider `CCCCC(CC)COC(=O)c1ccccc1C(=O)O` (configuration not stated), for which the outcome in test [19] was inactive.

With `COC(=O)c1ccc(I)cc1S(=O)(=O)NC(=O)Nc1nc(C)nc(OC)n1`, the result (in test [6]; with THRA (gene 7067) [7]; in the test with THRB (gene 7068) [8]; in test [9]) was inactive.

Source of the values: PubChem BioAssay (EPA / NIEHS).
